HSF-1 act: HSF-1 activators, primary screen, NIH3T3-HGL cells, MG132 stress, luminescence, single point | NIH3T3-HGL HSF-1 luciferase reporter, 8 h; 100% = twice DMSO control signal | activation, % at 9 µM | 300,000 compounds, 1.7% hits | AID 504408, 2011;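 active means mean replicate activation of at least 50% with a set share of replicates each reaching 50%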;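 further: 0% = median of the neutral control wells and 100% = twice that signal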
Hsp70 act: Hsp70 transcriptional activators, primary screen, cell-based, HeLa, Hsp70 promoter luciferase, luminescence, 10 µM. HeLa Hsp70 promoter luciferase reporter; scaled: vehicle 0, proteasome-inhibitor control 100%. activation, % at 10 µM. 200,000 compounds, 0.04% hits;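 active means activation above the mean across all tested compounds plus 3 SD, cutoff set per campaign, cut at about 5.5% in these data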;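 further: 100% = MG132 at 30 µM as the positive control and 0% = DMSO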
L929 necroptosis: inhibitors of zVAD-triggered necroptosis, primary screen, L929 cells; L929 zVAD necroptosis rescue, ATP luminescence, 24 h; with zVAD 60 µM; viability rescue, % at 10 µM; 220,000 compounds, 0.38% hits;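 active means activation, scaled between plate controls, above about 75%, limit read from the data; inactive means activation under that limit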;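 further: 0% = zVAD with DMSO and 100% = DMSO alone without zVAD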
TNF necrop inh: inhibitors of TNF-alpha triggered necroptosis, primary screen, cell-based, Jurkat FADD-/-, single concentration | AID 463075, 2010 | activation (protection from cell death), % at 10 µM | Jurkat FADD-/- TNF necroptosis rescue, ATP luminescence, 24 h; 0 = TNF only, 100 = no-TNF cells | 220,000 compounds, 0.068% hits;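 active means activation, meaning protection from cell death, of at least 50% relative to plate controls; inactive means activation below 50%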;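 further: necroptosis triggered by 40 ng/mL TNF-alpha added together with compound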
* = called active by the depositor. This is a sample that favours compounds with a hit; in the whole collection about 1.9% have one here.

Results for c1ccc(N2CCN(c3cnc4ccccc4n3)CC2)cc1 ?
HSF-1 act: 75*; Hsp70 act: 0; L929 necroptosis: 2; TNF necrop inh: 2

How did Cc1ccc(-n2c(SC3CCOC3=O)nc3ccccc3c2=O)cc1 (centres undefined) do in these assays?
HSF-1 act: -20; Hsp70 act: 0; L929 necroptosis: 0; TNF necrop inh: 0

What do the screens show for `Cc1ccc2c(c1)SC1=NC(c3ccccc3)(C(F)(F)F)NC(=O)N12` (centres undefined)?
HSF-1 act: 36; Hsp70 act: -1; L929 necroptosis: 1; TNF necrop inh: -1

How did CC1(C)CC(CCNC(=O)CCl)(c2ccccc2)CCO1 (centres undefined) do in these assays?
HSF-1 act: 6; L929 necroptosis: 1; TNF necrop inh: 2

What do the screens show for `CCOC(=O)c1nnc(-c2ccccc2)nc1Sc1ccccc1Cl`?
HSF-1 act: 159*; Hsp70 act: 0; L929 necroptosis: -1; TNF necrop inh: -9

Results for O=C(/C=C/Nc1ccc([N+](=O)[O-])cc1Br)c1cccc2ccccc12 ?
HSF-1 act: 51*; Hsp70 act: 0; L929 necroptosis: 1; TNF necrop inh: -1

What do the screens show for `COc1ccc(OC)c2sc(N3CCc4ccccc4C3)nc12`?
HSF-1 act: 128*; Hsp70 act: 0; L929 necroptosis: 1; TNF necrop inh: -1

What do the screens show for `O=C(CCc1ccc(S(=O)(=O)NCc2ccccc2)cc1)NCc1ccc2c(c1)OCO2`?
HSF-1 act: 7; Hsp70 act: 0; L929 necroptosis: 0; TNF necrop inh: 1

What do the screens show for `Cc1ccccc1OCC(=O)NNC(=O)c1cc(S(=O)(=O)N2CCOCC2)ccc1N1CCCC1`?
HSF-1 act: 2

Results for NC(=O)c1ccccc1NC(=O)COc1ccc(Cl)cc1 ?
HSF-1 act: 21; L929 necroptosis: 0; TNF necrop inh: 2

How did Cc1ccccc1Cn1cc(S(=O)(=O)c2ccc(C(C)C)cc2)c(=O)c2cc3c(cc21)OCO3 do in these assays?
HSF-1 act: 78*

Results for O=C(c1ccc2oc(CCCc3ccccc3)nc2c1)N1CCCC1 ?
HSF-1 act: 87*

Results for CCOc1cc(/C=N/Nc2nnc(C)n2N)ccc1O ?
HSF-1 act: 58*

How did CC(C)NC(=O)NC(=O)COC(=O)c1cccc(S(=O)(=O)N2CCCCC2)c1 do in these assays?
HSF-1 act: 24; Hsp70 act: 0; L929 necroptosis: 1; TNF necrop inh: 2

Results for O=C(CSc1ncn(-c2ccccc2)n1)Nc1nncs1 ?
HSF-1 act: 7; Hsp70 act: 1; L929 necroptosis: 1; TNF necrop inh: 0

What do the screens show for `Fc1ccc(NC(=S)Nc2nccs2)cc1`?
HSF-1 act: 64*; Hsp70 act: 0; L929 necroptosis: 1; TNF necrop inh: -9

How did CCSc1nc(-c2cccnc2)ccc1C#N do in these assays?
HSF-1 act: -12; Hsp70 act: -1; L929 necroptosis: 2; TNF necrop inh: -1

Results for O=[N+]([O-])c1ccc(/C=N/n2cnc3ccccc32)s1 ?
HSF-1 act: 63*; Hsp70 act: 0; L929 necroptosis: 20; TNF necrop inh: -10

How did Cc1[nH]c2ccccc2c1/C=N/Nc1nc(N2CCCCC2)nc(N2CCCCC2)n1 do in these assays?
HSF-1 act: -5; Hsp70 act: 0; L929 necroptosis: 1; TNF necrop inh: 1

How did CC(=O)C1=C(O)C(=O)N(c2ccccn2)C1c1ccc(C)cc1 (centres undefined) do in these assays?
HSF-1 act: 11

What do the screens show for `CC(=O)Nc1ccc2c(c1)nc(CCN1CCN(c3ccccn3)CC1)n2C`?
HSF-1 act: -10

Results for Cc1ccc(-c2ccnc(-c3ccc(O)cc3)n2)cc1 ?
HSF-1 act: 65*; Hsp70 act: 0; L929 necroptosis: 2; TNF necrop inh: 0

How did COc1ccccc1NC(=O)COc1ccccc1 do in these assays?
HSF-1 act: -5; Hsp70 act: 0; L929 necroptosis: 1; TNF necrop inh: -1

Results for Cc1ccc(NC(=S)c2nc3ccccc3[nH]2)c(C)c1 ?
HSF-1 act: 72*; Hsp70 act: 0; L929 necroptosis: 0; TNF necrop inh: -1

Results for CCOC(=O)C1=C(C)NC(C)=C(C(=O)OCC)C1/C=C/c1ccccc1 ?
HSF-1 act: 18; Hsp70 act: 0; L929 necroptosis: 0; TNF necrop inh: -5

Results for O=C(N/N=C/c1ccccn1)c1cc(-c2ccc(Cl)cc2)nc2ccccc12 ?
HSF-1 act: 147*; Hsp70 act: -1; TNF necrop inh: -19

How did Cc1ccc(Cl)cc1-n1c(SCC(=O)NCCC2=CCCCC2)nc2n[nH]c(C)c2c1=N do in these assays?
HSF-1 act: 56*

Results for CC(C)CCN1CCN(Cc2ccc(C#CCCO)cc2)CC1CCO (centres undefined) ?
HSF-1 act: -6; Hsp70 act: 0; L929 necroptosis: 1; TNF necrop inh: 0

What do the screens show for `O=[N+]([O-])c1ccc(NCc2ccc(Cl)cc2)nc1`?
HSF-1 act: 40; L929 necroptosis: 1; TNF necrop inh: 47

How did Cc1nc2ccc(Br)cc2c(=O)n1Cc1cccs1 do in these assays?
HSF-1 act: 54*

How did COc1ccc2c(c1)c(C(=O)N/N=C/c1ccccc1Cl)c(C)n2C do in these assays?
HSF-1 act: 56*; L929 necroptosis: 1; TNF necrop inh: -1

What do the screens show for `CC(C)(C)c1ccc(NC(=S)NCc2cccs2)cc1`?
HSF-1 act: 145*; Hsp70 act: 0; L929 necroptosis: -1; TNF necrop inh: -14

Results for O=C(CCS(=O)(=O)c1ccccc1)Nc1ccc(-c2nc3ccccc3s2)cc1 ?
HSF-1 act: 58*; Hsp70 act: 0; L929 necroptosis: 15; TNF necrop inh: -1

Results for O=C(Nc1nc2ccccc2[nH]1)c1ccccc1OC(F)F ?
HSF-1 act: 60*

Results for CCn1cc(C(=O)NCCCN2CCN(C)CC2)c(=O)c2cc(S(=O)(=O)N3CCc4ccccc4C3)ccc21 ?
HSF-1 act: 3; Hsp70 act: 0; L929 necroptosis: -2; TNF necrop inh: -7

What do the screens show for `O=C(COC(=O)c1cccnc1Cl)Nc1cc(S(=O)(=O)N2CCCCC2)ccc1Cl`?
HSF-1 act: -7; Hsp70 act: 0; L929 necroptosis: -1; TNF necrop inh: -2

Results for S=C(c1ccc(-c2ccc(Cl)cc2)o1)N1CCCCC1 ?
HSF-1 act: 101*; Hsp70 act: 0; L929 necroptosis: 0; TNF necrop inh: -3

How did O=C(O)c1ccc(-n2cc(C(=O)c3ccccc3O)cn2)cc1 do in these assays?
HSF-1 act: -1

How did C/C(N)=C(/C#N)C(=O)COC(=O)c1ccc(NC(N)=O)cc1 do in these assays?
HSF-1 act: -9; L929 necroptosis: 0; TNF necrop inh: 1

What do the screens show for `CCCC[n+]1c(-c2ccc(Cl)cc2Cl)csc1Nc1ccccc1`?
HSF-1 act: 24; Hsp70 act: 0; L929 necroptosis: 2; TNF necrop inh: 0

Screening results as filed in PubChem.
